Results published in PubChem BioAssay AID1851 (National Center for Advancing Translational Sciences (NCATS), 2009).
The whole screen tested about 16,000 compounds, of which about 5,700 (36%) were called active. Not shown: some 24% with an inconclusive outcome. Calls come from the whole dose curve; as a rule, active = well fitted curve in the direction sought with a large enough effect; inconclusive = small, poorly fitted or top-dose-only effect, or effect the other way; inactive = no such curve, though single readings can be large or run the other way. Some of the results follow.

What follows are molecules tested against Cytochrome P450 1A2 (Homo sapiens) (UniProt P05177) (assay: Cytochrome panel assay with activity outcomes). Details: recombinant CYP, pro-luciferin dealkylation, luminescence, p450-cyp1a2; series mostly up to 57.1 µM; activity, negative = inhibition: at the top concentration.
Sequence of Cytochrome P450 1A2 (Homo sapiens) (P05177 whole entry, looked up): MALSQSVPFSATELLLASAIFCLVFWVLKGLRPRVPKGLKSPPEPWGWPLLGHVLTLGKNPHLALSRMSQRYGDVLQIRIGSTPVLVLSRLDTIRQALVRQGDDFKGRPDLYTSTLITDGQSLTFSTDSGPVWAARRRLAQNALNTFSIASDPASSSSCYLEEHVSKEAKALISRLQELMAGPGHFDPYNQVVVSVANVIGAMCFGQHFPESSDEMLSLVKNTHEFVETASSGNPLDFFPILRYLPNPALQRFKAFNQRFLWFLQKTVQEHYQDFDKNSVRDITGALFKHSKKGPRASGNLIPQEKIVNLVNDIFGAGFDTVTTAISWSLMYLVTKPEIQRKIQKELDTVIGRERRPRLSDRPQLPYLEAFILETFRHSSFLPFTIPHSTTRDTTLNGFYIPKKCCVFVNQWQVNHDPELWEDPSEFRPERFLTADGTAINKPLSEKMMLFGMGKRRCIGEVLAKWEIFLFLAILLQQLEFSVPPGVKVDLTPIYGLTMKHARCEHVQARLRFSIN
% is set by controls: 0 for no effect and ±100 for the full control effect.

activity, negative = inhibition, inactive:
OCC1CCCN(Cc2ccc(-c3ccccc3)cc2)C1 (stereo not given) -18.3%
Cn1c(=O)n2n(c1=O)[C@H]1[C@H](O)[C@H]3O[C@@H]3/C(=N/OC[C@@H](O)COCc3ccco3)[C@@H]1CC2 2.55% [at 11.4 µM]
CO[C@@H]1/C=C\CC(=O)N[C@@H](C)C(=O)OC[C@H](NS(=O)(=O)c2ccc(C)cc2)[C@H](C)/C=C\CC(=O)OC[C@H]1C 8.52% [at 11.4 µM]
C[C@@]12CC(=O)[C@@H]3[C@@H](CCC4=CC(=O)CC[C@]43C)[C@@H]1CC=C2CC(=O)O -17% [at 11.4 µM]
CC(C)(N=NC(C)(C)C(=N)N)C(=N)N -4.86% [at 11.4 µM]
CO[C@H]1COC(=O)C/C=C\[C@H](C)COC(=O)[C@@H](OCc2ccccc2)/C=C\[C@@H]1C -6.26% [at 11.4 µM]
COc1cc2c3c(c1OC)C1(C=CC(=O)C=C1)CC3N(C(=O)c1ccccc1)CC2 (stereo not given) -2.36%
COc1ccc(NC(=O)C(=O)NNC(=O)c2cccs2)c(OC)c1 -10.5%
C[N+](C)(C)CC(=O)O -10.1%
CC(C)CO/N=C1/C[C@@H](O)[C@@H](O)[C@@H]2[C@@H]3C(=O)N(C[C@@H]4CCCO4)C(=O)[C@H]3CC[C@H]12 -4.99% [at 11.4 µM]
CN(C(=O)CC(NC(=O)c1ccccc1)(c1ccccc1)c1ccccc1)c1ccccc1 -7.59%
CC(=O)OC1COC(N2CCc3cc([N+](=O)[O-])ccc32)C(OC(C)=O)C1OC(C)=O (stereo not given) 0.819%
COc1ccc(O[C@H]2C=C[C@@H](c3ccccc3)O[C@H]2COC(=O)CC/C(C)=N/O[C@@H]2O[C@H](COC(C)=O)[C@H](OC(C)=O)[C@H](OC(C)=O)[C@H]2OC(C)=O)cc1 7.86% [at 11.4 µM]
Cc1ccc(C2C3=C(CCCC3=O)Nc3nc(SCC(=O)NCc4ccco4)[nH]c(=O)c32)cc1 (stereo not given) -17.4%
CC1CN(C(=O)CN2C(=O)NC3(CCCCCC3)C2=O)CC(C)O1 (stereo not given) -0.466%
CC(C(=O)Nc1ccccc1Sc1ccccc1)N(c1ccccc1)S(C)(=O)=O (stereo not given) -5.72%
C[C@@H](CCc1ccccc1)NC[C@H](O)c1ccc(O)c(C(N)=O)c1 -17.9% [at 25.6 µM]
Cc1cccc(Sc2c([N+](=O)[O-])ncn2C)n1 14.5%
COC(=O)c1ccccc1NC(=O)CSc1nnc(C(CO)NC(=O)c2ccccc2Cl)n1C (stereo not given) 9.84%
O=C(c1cc(C(F)(F)F)cc(C(F)(F)F)c1)N1CCC2(CCN(Cc3nccs3)CC2)CC1 -7.63%
COc1cc(C(=O)N2CCC(NC(=O)C(Cc3ccc(C(C)C)cc3)NC(C)=O)CC2)cc(OC)c1OC (stereo not given) -25.5%
COc1ccc(Oc2ncc3nc(-c4cn(C)c5ccccc45)c(=O)n(C)c3n2)cc1 -15.1%
CCCS(=O)(=O)N1CCCC(C(=O)NCCN2CCOCC2)C1 (stereo not given) -13.1%
CCOC(=O)C1CCN(C(=O)c2ccccc2NC(C)=O)CC1 6.29%
O=C(OCCCN1CCCCC1)c1ccc(O)cc1 -21.1% [at 11.4 µM]
O=C(O)CSc1cc(C(F)(F)F)nc(-c2ccccn2)n1 -5.99%
CCNC(=S)N1CC(C)OC(C)C1 (stereo not given) -21.6%
[Li+] -2.16%
COc1ccc(CNC(C)(C)C)cc1Cl 4.33%
Cc1cccc(CSCCNC(=O)c2ccc(N(C)S(=O)(=O)c3ccccc3)cc2)c1 -9.88%
CCS(=O)(=O)N1CCCC(C(=O)NCCCOC(C)C)C1 (stereo not given) -11.6%
COc1ccc(NC(=O)COC(=O)Cn2c(C)nc3ccccc32)cc1OC -13.5%
COc1ccc(-n2c(CNc3ccc(C)cc3)nnc2SCC(=O)Nc2nc(-c3ccccc3)cs2)cc1 -23.7%
c1ccc(CSc2ncnc3c2sc2nc(N4CCOCC4)c4c(c23)CCCC4)cc1 -8.51%
CCOc1ccc(NC(=O)Cn2nnc(C(=O)NCc3ccccc3OC)c2N)cc1 -18.2%
CCN(CC)CC#CCC(C)(c1ccccc1)c1ccccc1 -22.5%
O=c1cc(N2CCN(c3cccc(Cl)c3)CC2)[nH]c(=O)n1C1CCCCC1 -7.2%
O=C(Nc1cccc(F)c1)N1CC2(CCN(S(=O)(=O)c3ccccc3)CC2)C1 -28.7%
O=C(Cn1cnc([N+](=O)[O-])c1)NCc1ccc(F)cc1 2.97%
NC(=O)c1nn(-c2ccccc2)c(=O)cc1O 1.04%
COCCNC(=O)c1cn(Cc2c(F)cccc2Cl)nn1 0.621%
CCCNc1[nH]c(=O)n(C)c(=O)c1N=O 0.913%
O=C(Nc1ccc(-n2nncc2-c2ccco2)cc1)c1ccc(F)cc1 -24.2%
COC(=O)C1C(O)=C(C=NCc2ccccc2)C(=O)CC1(C)C (stereo not given) -9.45%
CO[C@H]1COC(=O)[C@@H](Cc2ccccc2)NC(=O)[C@@H](C)COC(=O)C/C=C\[C@@H]1C -3.6% [at 11.4 µM]
COc1ccc2c(c1OC)C(=O)N(C(C)C(=O)O)C2=O (stereo not given) 4.35%
COC(=O)C/C=C\[C@@H](C)[C@@H](/C=N\OC[C@@H](O)[C@H]1O[C@H]2OC(C)(C)O[C@H]2[C@@H]1O)OC -15.6% [at 11.4 µM]
CCS(=O)(=O)N1CCC(C(=O)NCC2CCCO2)CC1 (stereo not given) -7.48%
CN(c1ccc(C(=O)NCC2CCCO2)cc1)S(=O)(=O)c1ccccc1 (stereo not given) 0.0846%
CCOC(=O)C(NC(C)=O)C(=O)O (stereo not given) 16.6%

AC50, inactive:
CCCN(CCC)CCNC(=O)C1CCCN(S(=O)(=O)c2ccc3c(c2)oc(=O)n3C)C1 (stereo not given)
CC1(C)O[C@@H]2C[C@H]3[C@H]4C[C@H](F)C5=CC(=O)CC[C@]5(C)[C@@H]4[C@H](O)C[C@]3(C)[C@]2(C(=O)CO)O1

AC50, active:
CNC(=O)C(=O)NCCc1ccc(Cl)cc1 7.08 µM
COc1ccccc1CNc1nc(-c2cccc(C#N)c2)nc2ccccc12 1.26 µM
Cc1ccc(Cc2cnc(NC(=O)c3cccs3)s2)cc1 1.41 µM
c1ccc(C[n+]2cccc(-c3cc4ccccc4[nH]3)c2)cc1 1.26 µM
CCc1ccccc1NC(=O)c1ccc(-n2c(C)ccc2C)cc1 14.1 µM
O=C(Nc1ccc([N+](=O)[O-])cc1Cl)c1cc(Cl)ccc1O 1.26 µM
CCOC(=O)Nc1nc(-c2ccccc2)c(C)s1 0.2 µM
COC(=O)c1nn(-c2ccccc2)c(=O)cc1Oc1ccccc1 20 µM
Cc1cc(C(=O)CSC(=S)SC(C)(C)C)ccc1Cl 1.58 µM
O=C(CSc1nnc(CNc2ccccc2)o1)N1CCCc2ccccc21 12.6 µM
N#Cc1cccc(-c2nccc(-n3ccnc3)n2)c1 0.2 µM
O=C(CSc1nc2ccccc2o1)Nc1nc2ccccc2s1 3.16 µM
CCN1CCN(C(=S)c2ccc(Br)cc2)CC1 15.8 µM
Cn1cc(/C=N/n2cnc3scc(-c4ccccc4)c3c2=O)c2ccccc21 8.91 µM
CCCNC(=O)c1cc2c(C(F)(F)F)nn(C)c2s1 0.794 µM
CNc1ncnc2ccc(-c3ccccc3OC)cc12 2.51 µM
COc1ccccc1-c1ccc2ncnc(Nc3ccccc3)c2c1 2.51 µM
Cc1cc(C(C)(C)C)cc(CNC2CCCCC2)c1O 3.16 µM
COc1cccc(Cn2c(=O)c(CCc3ccccc3)nc3cnc(N(C)C)nc32)c1 15.8 µM
C/C(Cl)=C/CSc1nnc2n(N)c(=O)c3ccccc3n12 11.2 µM
COc1ccc(CNc2ccnc(-c3cccc(C#N)c3)n2)c(OC)c1 2.51 µM
N#C/C(=C\c1c[nH]c2ccccc12)C(=O)c1ccc(O)c(O)c1 1.26 µM
O=S(=O)(N/N=C\c1ccc2c(c1)OCO2)c1ccc(Cl)cc1 10 µM
O=C(CSc1nnc2sc3ccccc3n12)NCc1ccco1 10 µM
COc1ccc(CN2C(=O)c3ccccc3C(/C=N\OCc3ccc(F)cc3)C2=O)cc1 (stereo not given) 12.6 µM
CCOc1cc2c(C)cc(=O)oc2cc1Cl 0.501 µM
COc1ccc(CNc2ccnc(-c3ccc(N(C)C)cc3)n2)c(OC)c1 3.16 µM
CC(C)CCn1c(Oc2ccccc2Cl)nc2c1c(=O)n(C)c(=O)n2C 14.1 µM
Cc1cccc(Oc2ncc(-c3ccc(Cl)cc3)cn2)c1C 2.24 µM
N#Cc1cccc(-c2cc(-n3ccnc3)ncn2)c1 0.126 µM
CCCCn1cnc2c(cnn2-c2ccc(F)cc2)c1=O 3.16 µM
NC(N)=N/N=C(/c1ccccc1)c1ccc(O)cc1O 3.16 µM
COc1ncc2nc(-c3cn(C)c4ccccc34)c(=O)n(C)c2n1 1 µM
Nc1[nH]n2c(=O)c3c(nc2c1N=Nc1ccccc1)CCCC3 5.62 µM
COc1ccccc1CNc1ncncc1-c1ccoc1 1.26 µM
CNc1ccnc(-c2ccccc2C)n1 5.01 µM
COCCn1c(=O)c(-c2ccc(Cl)cc2)nc2cncnc21 0.2 µM
Cc1ccc(C(=O)c2cn[nH]c2-c2cc(Cl)ccc2O)cc1 14.1 µM
Cc1noc(C)c1-c1ccc2ncnc(N(C)C)c2c1 0.631 µM
O=c1c(-c2cccs2)nc2cncnc2n1Cc1ccccc1 2.51 µM
O=c1c(-c2cccs2)nc2cncnc2n1Cc1ccc(F)cc1 2.51 µM
Cc1cc(N2CCOCC2)ccc1/C=C1\SC(=O)N(C(C)C)C1=O 14.1 µM
COc1ccccc1NC(=O)CN1CCN(C2c3ccccc3-c3ccccc32)CC1 15.8 µM
